Results on 22 molecules are retold here after PubChem BioAssay.

Assay [1] can be described thus: sensitizers of A549 cells to miR-34 induction, primary screen, imaging, A549 dox-inducible miR-34, nuclei and caspase counts (AID 1347080;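 active = compounds whose cell count with miR-34 switched on is under 0.7 times the count with it off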). The conditions noted are these: A549 miR-34 inducible, Hoechst nuclei count, 48 h.
The nature of assay [2]: survival rescue of mitochondrial mutant cells in low glucose, primary screen, MELAS cybrids, Rieske KO mouse fibroblasts, CellTiter-Glo (AID 1508586).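 Also: z relative to plate mean and SD of compound and empty wells.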
The mark [3] stands for this setting: stronger effect = lower value, cell number ratio, induced over uninduced.
Where [4] appears, read: measured here: relative caspase fold change +Dox/-Dox.
Where [5] appears, read: measured here: total cells with miR-34 induction, stronger effect = lower value.
[6] abbreviates: measured here: total cells without miR-34 induction.
[7] abbreviates: MELAS cybrid survival, CellTiter-Glo 48 h, stronger effect = higher value.
[8] abbreviates: Rieske KO mouse fibroblast survival, CellTiter-Glo 72 h.

The structures appear in SMILES notation. Calls of active or inactive are those of the source.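 The calls were made as follows, unless noted: active = mean z-score across replicates of 1.96 or higher in either the MELAS or the Rieske mutant cell line; inactive = the rest.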
Also: test concentration not given here.

Take `Nc1nc2c(ncn2C2OC(CO)C(O)C2O)c(=O)[nH]1` (configuration not stated): the results for the fold change in assay [1] (setting [3]) and in assay [1] (setting [4]) were 0.891 (inactive) and 0.755, respectively. Moreover, the cell count is 8140 in assay [1] (setting [5]) and 9140 in assay [1] (setting [6]). Further, the z-score in assay [2] (setting [7]) was -0.357 (inactive); in assay [2] (setting [8]), -0.0165.

In the case of `O=C1C(Cc2ccc(O)cc2)N2C(=O)CCN(C(=O)NCc3ccccc3)[C@H]2CN1Cc1cccc2ccccc12` (some centres not stated), the fold change in assay [1] (setting [3]) was 1.06 (inactive); in assay [1] (setting [4]) it was 0.528. For the same molecule, the cell count turned out to be 2850 in assay [1] (setting [5]) and 2690 in assay [1] (setting [6]). The z-score in assay [2] (setting [7]) was -0.585 (inactive); in assay [2] (setting [8]), -0.172.

Take `COc1c(C)c(C(=O)c2ccc(N)c(C(=O)O)c2)n2ccccc12`: the fold change was 0.908 (inactive) in assay [1] (setting [3]) and 0.344 in assay [1] (setting [4]). For the same molecule, the cell count was determined as 7600 in assay [1] (setting [5]) and 8370 in assay [1] (setting [6]). Moreover, the z-score in assay [2] (setting [7]) is 0.355 (inactive); in assay [2] (setting [8]) it was -2.17.

Consider `O=C(NCCO)c1cccc(-c2cc(Nc3ccc(OC(F)(F)F)cc3)ncn2)c1`, for which the fold change in assay [1] (setting [3]) was 0.847 (inactive); in assay [1] (setting [4]), 0.626. Besides, the cell count in assay [1] (setting [5]) turned out to be 7400; in assay [1] (setting [6]), 8740. The values for the z-score in assay [2] (setting [7]) and in assay [2] (setting [8]) were -0.469 (inactive) and 0.943, respectively.

For the molecule `CC(NC(=O)C(Cc1ccccc1)NC(=O)OCc1ccccc1)C(=O)CF` (configuration not stated), the fold change is 0.911 (inactive) in assay [1] (setting [3]) and 0.415 in assay [1] (setting [4]). The cell count in assay [1] (setting [5]) came to 8780; in assay [1] (setting [6]), 9640. Also, the z-score is -0.389 (inactive) in assay [2] (setting [7]) and -0.551 in assay [2] (setting [8]).

Turning to `O=C(Nc1cc(C(F)(F)F)ccc1N1CCCCC1)c1ccncc1`, the fold change in assay [1] (setting [3]) was 0.916 (inactive); in assay [1] (setting [4]), 0.317. For the same molecule, the cell count was found to be 7440 in assay [1] (setting [5]) and 8120 in assay [1] (setting [6]). Also, the figures for the z-score in assay [2] (setting [7]) and in assay [2] (setting [8]) were -0.391 (inactive) and 1.41, respectively.

As for `CC(NC(=O)Cc1cc(F)cc(F)c1)C(=O)NC(C(=O)OC(C)(C)C)c1ccccc1` (configuration not stated), the fold change is 0.856 (inactive) in assay [1] (setting [3]) and 0.819 in assay [1] (setting [4]). In addition, the cell count in assay [1] (setting [5]) came out at 7300; in assay [1] (setting [6]) it was 8530. The z-score is -0.187 (inactive) in assay [2] (setting [7]) and 0.801 in assay [2] (setting [8]).

In the case of `C=C1C(=O)[C@@]23C(O)[C@H]1CCC2[C@]12CO[C@]3(O)C(O)[C@@H]1C(C)(C)CCC2O` (some centres not stated), the fold change in assay [1] (setting [3]) is 0.94 (inactive); in assay [1] (setting [4]) it was 0.647. The cell count came out at 8410 in assay [1] (setting [5]) and 8940 in assay [1] (setting [6]). In addition, the z-score in assay [2] (setting [7]) was -0.553 (inactive); in assay [2] (setting [8]), -0.438.

For the molecule `OC(COc1cccc2ncccc12)CN1CCN(C2c3ccccc3C3C(c4ccccc42)C3(F)F)CC1` (configuration not stated), the fold change in assay [1] (setting [3]) is 1.04 (inactive); in assay [1] (setting [4]), 0.683. The cell count in assay [1] (setting [5]) stood at 5300; in assay [1] (setting [6]) it was 5090. Further, the z-score is -0.428 (inactive) in assay [2] (setting [7]) and 0.74 in assay [2] (setting [8]).

As for `C[C@]1(C(=O)Nc2ccc(F)nc2)CCCN1c1nc(Nc2cc(C3CC3)[nH]n2)c2cccn2n1`, the fold change in assay [1] (setting [3]) is 1.01 (inactive); in assay [1] (setting [4]) it was 0.776. Further, the cell count was 2100 in assay [1] (setting [5]) and 2080 in assay [1] (setting [6]). Besides, the z-score in assay [2] (setting [7]) was -0.348 (inactive); in assay [2] (setting [8]), -2.24.

On to `Cc1c(C(=O)Nc2ccc(N3CCC(N4CCOCC4)CC3)c(C#N)c2)cnn1-c1ccc(Cl)cc1`, for which the fold change is 0.979 (inactive) in assay [1] (setting [3]) and 0.399 in assay [1] (setting [4]). Moreover, the values for the cell count in assay [1] (setting [5]) and in assay [1] (setting [6]) were 1870 and 1910, respectively. Further, the z-score in assay [2] (setting [7]) was -0.464 (inactive); in assay [2] (setting [8]), -0.322.

For `Cc1cc(C)c(C=C2C(=O)Nc3ccccc32)[nH]1`, the fold change in assay [1] (setting [3]) is 0.941 (inactive); in assay [1] (setting [4]), 0.528. Also, the cell count in assay [1] (setting [5]) was determined as 5670; in assay [1] (setting [6]) it was 6030. The z-score is 0.363 (inactive) in assay [2] (setting [7]) and -0.0507 in assay [2] (setting [8]).

Consider `C=CC1CN2CC[C@H]1C[C@H]2C(O)c1ccnc2ccc(OC)cc12` (some centres not stated), for which the results for the fold change in assay [1] (setting [3]) and in assay [1] (setting [4]) were 0.964 (inactive) and 0.844, respectively. Also, the values for the cell count in assay [1] (setting [5]) and in assay [1] (setting [6]) were 8110 and 8420, respectively. Further, the z-score in assay [2] (setting [7]) is -0.205 (inactive); in assay [2] (setting [8]), -0.396.

In the case of `CC(C)(C)c1ccc(-c2nc3ccccc3[nH]2)cc1`, the fold change was 0.982 (inactive) in assay [1] (setting [3]) and 0.555 in assay [1] (setting [4]). For the same molecule, the cell count in assay [1] (setting [5]) came to 8150; in assay [1] (setting [6]), 8300. Besides, the z-score was -0.625 (inactive) in assay [2] (setting [7]) and -3.26 in assay [2] (setting [8]).

Regarding `COc1cc(C=CC(=O)O)ccc1O`, the fold change in assay [1] (setting [3]) is 0.929 (inactive); in assay [1] (setting [4]) it was 0.764. The values for the cell count in assay [1] (setting [5]) and in assay [1] (setting [6]) were 7790 and 8380, respectively. For the same molecule, the z-score was -0.291 (inactive) in assay [2] (setting [7]) and -1.2 in assay [2] (setting [8]).

Take `O=C(C=Cn1cnc(-c2cc(C(F)(F)F)cc(C(F)(F)F)c2)n1)N1CC(F)(F)C1`: the fold change is 0.887 (inactive) in assay [1] (setting [3]) and 0.422 in assay [1] (setting [4]). Besides, the cell count turned out to be 1980 in assay [1] (setting [5]) and 2230 in assay [1] (setting [6]). For the same molecule, the results for the z-score in assay [2] (setting [7]) and in assay [2] (setting [8]) were -0.618 (inactive) and -7.49, respectively.

With `CC1(C)SC2C(NC(=O)C(C(=O)O)c3ccsc3)C(=O)N2C1C(=O)O` (configuration not stated), the fold change in assay [1] (setting [3]) is 0.763 (inactive); in assay [1] (setting [4]) it was 0.814. Moreover, the cell count in assay [1] (setting [5]) was found to be 7330; in assay [1] (setting [6]), 9600. Also, the values for the z-score in assay [2] (setting [7]) and in assay [2] (setting [8]) were -0.203 (inactive) and -0.146, respectively.

Turning to `CC(=O)C1CC[C@H]2[C@@H]3CC=C4CC(O)CC[C@]4(C)[C@@H]3CC[C@]12C` (some centres not stated), the values for the fold change in assay [1] (setting [3]) and in assay [1] (setting [4]) were 0.983 (inactive) and 0.867, respectively. In addition, the cell count turned out to be 7780 in assay [1] (setting [5]) and 7910 in assay [1] (setting [6]). The z-score is -0.328 (inactive) in assay [2] (setting [7]) and 0.251 in assay [2] (setting [8]).

For the molecule `CC(=O)OC1C(=O)[C@]2(C)C(O)CC3OC[C@@]3(OC(C)=O)C2C(OC(=O)c2ccccc2)[C@]2(O)CC(OC(=O)C(O)C(NC(=O)c3ccccc3)c3ccccc3)C(C)=C1C2(C)C` (some centres not stated), the fold change in assay [1] (setting [3]) was 0.984 (inactive); in assay [1] (setting [4]), 0.702. Also, the results for the cell count in assay [1] (setting [5]) and in assay [1] (setting [6]) were 1360 and 1380, respectively. In addition, the z-score in assay [2] (setting [7]) was 1.51 (inactive); in assay [2] (setting [8]), 0.434.

Regarding `COc1ccc(S(=O)(=O)N(C(C)=O)c2ccccc2C=Cc2cc[n+]([O-])cc2)cc1`, the fold change is 1.18 (inactive) in assay [1] (setting [3]) and 0.723 in assay [1] (setting [4]). For the same molecule, the cell count in assay [1] (setting [5]) amounted to 1240; in assay [1] (setting [6]), 1050. Further, the z-score is 0.938 (inactive) in assay [2] (setting [7]) and -0.247 in assay [2] (setting [8]).

`O=C(NC1CCN(CCCCC2(C(=O)NCC(F)(F)F)c3ccccc3-c3ccccc32)CC1)c1ccccc1-c1ccc(C(F)(F)F)cc1`: the results for the fold change in assay [1] (setting [3]) and in assay [1] (setting [4]) were 1.05 (inactive) and 0.667, respectively. The values for the cell count in assay [1] (setting [5]) and in assay [1] (setting [6]) were 3960 and 3780, respectively. In addition, the z-score in assay [2] (setting [7]) was -0.492 (inactive); in assay [2] (setting [8]) it was -0.827.

For `O=C(CS(=O)Cc1ccco1)NCC=CCOc1cc(CN2CCCCC2)ccn1` (configuration not stated), the figures for the fold change in assay [1] (setting [3]) and in assay [1] (setting [4]) were 0.878 (inactive) and 0.735, respectively. Moreover, the results for the cell count in assay [1] (setting [5]) and in assay [1] (setting [6]) were 8120 and 9240, respectively. For the same molecule, the z-score in assay [2] (setting [7]) is -0.242 (inactive); in assay [2] (setting [8]), -0.613.
